Records with an inconclusive call do not appear. Activity calls are given as the source filed them.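 The calls were made as follows, unless noted: active = viability at or below 27.92% in each of two runs, the all-compound median minus 4 SD; inconclusive = no clear call, values can overlap the other calls; inactive = the rest.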
Columns and labels:
[1] = reducers of endogenous Her2 protein level, primary screen, SKBR3 breast tumor cells, AlphaScreen, ATP viability (AID 461;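 active = Her2 level under about 52% in both replicate screens, with viability over 70% of control, limit read from the data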;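 as to Her2 level: lower value means less Her2 protein in the cells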;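 as to viability: percent of carrier control wells set as 100% viability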); settings: 18-24 h, measured here: SKBR3 viability, ATP luminescence, at 10 µM
[2] = molecular target: Receptor tyrosine-protein kinase erbB-2 (Homo sapiens) (UniProt P04626); assay: as above; settings: 18-24 h, at 10 µM, stronger effect = lower value
Receptor tyrosine-protein kinase erbB-2 (Homo sapiens), sequence (P04626 whole entry, looked up): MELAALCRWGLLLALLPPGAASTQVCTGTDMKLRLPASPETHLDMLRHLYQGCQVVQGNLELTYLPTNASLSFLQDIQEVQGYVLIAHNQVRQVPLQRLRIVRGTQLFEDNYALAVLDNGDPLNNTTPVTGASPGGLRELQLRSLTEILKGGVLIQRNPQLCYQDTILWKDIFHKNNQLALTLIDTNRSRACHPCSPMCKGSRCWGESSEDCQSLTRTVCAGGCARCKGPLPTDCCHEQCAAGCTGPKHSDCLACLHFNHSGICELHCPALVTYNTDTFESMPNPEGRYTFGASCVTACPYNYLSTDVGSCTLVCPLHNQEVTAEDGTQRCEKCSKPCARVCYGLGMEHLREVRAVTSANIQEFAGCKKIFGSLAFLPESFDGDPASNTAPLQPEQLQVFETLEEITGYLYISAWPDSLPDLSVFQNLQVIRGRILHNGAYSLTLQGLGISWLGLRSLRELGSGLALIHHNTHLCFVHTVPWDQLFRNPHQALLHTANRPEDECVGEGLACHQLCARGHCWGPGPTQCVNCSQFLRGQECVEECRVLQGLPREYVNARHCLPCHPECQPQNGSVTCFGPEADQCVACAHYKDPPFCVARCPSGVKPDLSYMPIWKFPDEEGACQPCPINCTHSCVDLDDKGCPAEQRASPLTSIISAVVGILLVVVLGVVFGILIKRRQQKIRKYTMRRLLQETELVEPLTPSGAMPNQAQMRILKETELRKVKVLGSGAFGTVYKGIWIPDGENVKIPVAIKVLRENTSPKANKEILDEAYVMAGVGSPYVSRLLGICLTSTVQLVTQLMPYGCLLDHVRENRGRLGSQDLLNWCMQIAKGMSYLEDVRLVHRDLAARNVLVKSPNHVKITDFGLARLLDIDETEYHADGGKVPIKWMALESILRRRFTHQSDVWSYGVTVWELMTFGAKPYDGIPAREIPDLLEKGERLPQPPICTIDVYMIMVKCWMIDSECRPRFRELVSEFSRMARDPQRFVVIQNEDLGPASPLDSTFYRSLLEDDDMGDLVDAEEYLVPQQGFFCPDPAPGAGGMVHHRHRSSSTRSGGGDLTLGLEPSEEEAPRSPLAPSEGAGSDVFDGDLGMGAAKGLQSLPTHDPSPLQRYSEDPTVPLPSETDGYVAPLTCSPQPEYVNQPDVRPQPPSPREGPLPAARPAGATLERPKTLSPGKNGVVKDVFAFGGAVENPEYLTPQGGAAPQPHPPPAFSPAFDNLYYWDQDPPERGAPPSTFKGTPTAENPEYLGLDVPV

[3] = SK-BR-3 cell growth inhibitors, pilot screen, 24 h, human (AID 572;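 active = viability at or below 10% of carrier control in both of two separate runs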;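 also: compound exposure lasted between 18 and 24 h rather than exactly 24 h; 100% = carrier-treated control wells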); settings: SK-BR-3 viability, CellTiter-Glo luminescence, at 10 µM, stronger effect = lower value
[4] = HUVEC growth inhibition – cell-based, human, primary screen (AID 575;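 active = viability at or below 30% in both replicate assays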;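 also: 100% = median of untreated cell wells with 0.1% DMSO on each plate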); settings: HUVEC proliferation, CellTiter-Glo luminescence, 72 h; at 10 µM; stronger effect = lower value
[5] = growth inhibitors of H69AR lung tumor, primary screen, human, duplicate replicates (AID 580;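 active = viability at or under a set limit in both replicates, limit being median viability minus 3 SD, cut at about 48% in these data, passing the limit was not always enough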;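 also: 100% = mean luminescence of untreated wells and 0% = no signal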); settings: H69AR lung tumor cells viability, ATP luminescence, 72 h; at 10 µM; stronger effect = lower value
[6] = reversal of MRP1-mediated doxorubicin resistance, pilot screen, H69AR cells, doxorubicin co-treatment (AID 601;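 active = viability loss from added drug above about 55%, and viability with drug at most 40%, in both replicates, limit read from the data, passing the limit was not always enough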); settings: CellTiter-Glo, 72 h, at 10 µM; for differential viability (reversal): stronger effect = higher value
[7] = 384-well plate pilot, post-Golgi transport modulator project, inhibition of yeast transport mutant growth (AID 636; in the data active = inhibition above about 31%); settings: absorbance 615 nm, about 18 h, stronger effect = higher value
[8] = growth suppression of yeast trafficking mutant, preliminary HTS, modulators of trafficking downstream of Golgi apparatus project, 1536-format plate, OD 615 nm (AID 637; in the data active = inhibition above about 30%); settings: yeast transport mutant growth, absorbance 615 nm, 18 h; stronger effect = higher value
[9] = OD615 S. cerevisiae growth inhibition, permissive medium, pilot counter-assay, permissive growth control for S. cerevisiae lifespan shortening project (AID 705;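 active = growth inhibition above 25% in both replicates, a cutoff set 3 SD above the mean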); settings: OD615, 24 h, at 10 µM, stronger effect = higher value
[10] = Restrictive medium S. cerevisiae growth inhibition, OD615, pilot screen of yeast lifespan reduction project, restrictive growth control (AID 706;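 active = growth inhibition above a set limit, 3 SD over mean compound inhibition, in both replicates, cut at about 43% in these data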;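 also: modified DeaD lifespan yeast strain shifted to restrictive glucose medium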); settings: OD615, 48 h, at 10 µM, stronger effect = higher value
[11] = viability gain of MRP-1-high H69AR cells under doxorubicin, pilot screen, MRP-1 activator project, CellTiter-Glo, duplicate (AID 807;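 active = viability increase at or above a cutoff of the median across tested compounds plus 3 SD, cut at about 8.5% in these data, passing the limit was not always enough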;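 also: compound pretreatment 18-22 h then 72 h combined with doxorubicin; 0% = doxorubicin alone and 100% = vehicle without doxorubicin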); settings: H69AR viability with doxorubicin, CellTiter-Glo luminescence; at 10 µM; stronger effect = higher value
[12] = growth suppression of beta-catenin knockout HCT116, pilot screen, human colon tumor cells (AID 823;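 active = cell viability at or below a set limit in both duplicate runs, the limit being the all-compound median minus 4 SD, cut at about 23% in these data, passing the limit was not always enough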;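 also: 0% = wells killed by 20 µM Hyamine and 100% = untreated DMSO cell wells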); settings: CellTiter-Glo, 60 h, at 10 µM, stronger effect = lower value
[13] = growth suppression of PTEN-deleted HCT116, pilot screen, cell-based, HCT116 clonal line, CellTiter-Glo (AID 824); settings: 60 h, at 10 µM, stronger effect = lower value;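 also: 0% = 20 µM Hyamine control and 100% = vehicle cell control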
[14] = inhibitors of the yeast RAM network, pilot screen, dse1pr::URA3 reporter, 5-FOA selection (AID 869;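 active = inhibition over a set limit, the all-compound mean plus 3 SD, in both replicate runs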;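 also: 0% = DMSO wells with no growth and 100% = 10 µM 1-NA-PP1 with full growth; RAM network block rescues cells from 5-FOA so hits raise OD615 growth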); settings: S. cerevisiae dse1pr::URA3 5-FOA growth, OD615, 2 d; at 10 µM; stronger effect = higher value; strain carries analog-sensitive mutant Cbk1 kinase
[15] = RAM signaling pathway blockade in yeast – S. cerevisiae, Pdr1DBD-CYC8 efflux-inhibited sensitized strain, primary screen (AID 1298;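 active = RAM network inhibition above 8.4% in each of two replicates, 3 SD over the compound average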;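 also: 0% = DMSO untreated cells without growth and 100% = 10 µM 1-NA-PP1 full growth; higher means more yeast growth rescued from 5-FOA killing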); settings: S. cerevisiae cbk1-as DSE1-URA3 strain, 5-FOA growth OD615, 2 d; at 50 µM; stronger effect = higher value
[16] = H69AR cells + 2 uM doxorubicin, measured here: viability with 2 uM doxorubicin, stronger effect = lower value
[17] = H69AR cells, compound alone cytotoxicity

Compound | viability [1] [%] | Her2 level [2] | viability [3] | viability [4] | viability [5] | differential viability (reversal) ([6]; H69AR cells + 2 uM doxorubicin) | viability [6, 16] [%] | viability [6, 17] [%] | inhibition [7] | inhibition [8] | growth inhibition [9] | growth inhibition [10] | viability increase [11] | viability [12] | viability [13] | inhibition [14] | RAM network inhibition [15]
CCCCc1cc2c(c(NC(C)=O)n1)c(=O)oc1ccccc12 | 112 | 99% (inactive) | 112% (inactive) | 80.6% (inactive) | 77.9% (inactive) | -8.33% (inactive) | 86.2 | 77.9 | -3.47% (inactive) | -4% (inactive) | -9.7% (inactive) | -4.55% (inactive) | -4.33% (inactive) | 94.8% (inactive) | 87.8% (inactive) | 1.68% (inactive) | 3.84% (inactive)
CCCC(=O)Nc1cc(C)c2c(=O)oc3ccccc3c2n1 | 87 | 94.5% (inactive) | 87% (inactive) | 63.6% (inactive) | 77.6% (inactive) | -20.4% (inactive) | 98 | 77.6 | -0.4% (inactive) | 0.33% (inactive) | -11.5% (inactive) | 3.23% (inactive) | -4.74% (inactive) | 82.5% (inactive) | 86.1% (inactive) | 1.65% (inactive) | 8.68% (inactive)
C=CCSc1nnc(Cc2c(C)[nH]c3ccccc23)o1 | 90.5 | 96% (inactive) | 90.5% (inactive) | 84.7% (inactive) | 92.2% (inactive) | 6.96% (inactive) | 85.3 | 92.2 | -3.87% (inactive) | -2.5% (inactive) | 1.6% (inactive) | 3.4% (inactive) | -0.66% (inactive) | 99.7% (inactive) | 99.5% (inactive) | -0.545% (inactive) | 1.36% (inactive)
CCOC(=O)N1CCC(NC(=O)C2CCCN(C(=O)c3cc4sccc4n3C)C2)CC1 (stereo not drawn) | 113 | 114% (inactive) | 113% (inactive) | 82.2% (inactive) | 94.8% (inactive) | -0.91% (inactive) | 95.7 | 94.8 | -2.4% (inactive) | -0.83% (inactive) | -18% (inactive) | -12.6% (inactive) | 0.63% (inactive) | 96.7% (inactive) | 95.7% (inactive) | 0.665% (inactive) | 0.11% (inactive)
Cn1c(=O)c2c(nc3sccn32)n(C)c1=O | 106 | 109% (inactive) | 106% (inactive) | 112% (inactive) | 87.7% (inactive) | -1.71% (inactive) | 89.4 | 87.7 | -3.51% (inactive) | -4.1% (inactive) | -7.3% (inactive) | -10.3% (inactive) | -1.33% (inactive) | 101% (inactive) | 99.4% (inactive) | 1.48% (inactive) | 2.73% (inactive)
CCOc1ccc(CCN2C(=O)C3C4C=CC(C4)C3C2=O)cc1OCC (stereo not drawn) | 96 | 93.5% (inactive) | 96% (inactive) | 97.7% (inactive) | 87.9% (inactive) | 4.56% (inactive) | 83.4 | 87.9 | -6.27% (inactive) | -1.67% (inactive) | 0.49% (inactive) | 3.99% (inactive) | -0.38% (inactive) | 102% (inactive) | 101% (inactive) | 1.38% (inactive) | 1.5% (inactive)
CC1CCN(C(=O)CSc2nnc(Cc3cc(=O)[nH]c(=O)[nH]3)n2-c2ccc(Cl)cc2)CC1 | 92.5 | 117% (inactive) | 92.5% (inactive) | 101% (inactive) | 101% (inactive) | 2.73% (inactive) | 98.2 | 101 | -1.54% (inactive) | -4.17% (inactive) | -17.1% (inactive) | -15.4% (inactive) | -0.15% (inactive) | 105% (inactive) | 100% (inactive) | -0.375% (inactive) | 4.41% (inactive)
COc1ccc(NC(=O)CSc2nnc(Cc3cccn3C)n2-c2ccc(F)cc2)cc1 | 96 | 112% (inactive) | 96% (inactive) | 94.4% (inactive) | 94.8% (inactive) | -14.7% (inactive) | 110 | 94.8 | -2.27% (inactive) | -6.5% (inactive) | 4.66% (inactive) | 11.6% (inactive) | -2.27% (inactive) | 88.8% (inactive) | 86% (inactive) | 2.56% (inactive) | 8.6% (inactive)
CCOc1ccc(N(CC(=O)Nc2ccc(F)c(F)c2)S(=O)(=O)c2c(C)noc2C)cc1 | 83.5 | 80% (inactive) | 83.5% (inactive) | 54% (inactive) | 65.8% (inactive) | 1.49% (inactive) | 64.3 | 65.8 | -4.4% (inactive) | -1.31% (inactive) | -11.3% (inactive) | -9.45% (inactive) | -3.6% (inactive) | 93% (inactive) | 88.7% (inactive) | 2.33% (inactive) | 4.77% (inactive)
CC(=O)c1ccc(OCC(O)CN2CCN(Cc3ccc4c(c3)OCO4)CC2)cc1 (stereo not drawn) | 102 | 102% (inactive) | 102% (inactive) | 101% (inactive) | 88.7% (inactive) | -2.19% (inactive) | 90.8 | 88.7 | -6.13% (inactive) | 2.5% (inactive) | -5.95% (inactive) | -5.68% (inactive) | -0.65% (inactive) | 102% (inactive) | 92.4% (inactive) | 1.67% (inactive) | 1.31% (inactive)
COc1cc(NC(=O)C2C3C=CC(C3)C2C(=O)O)c(OC)cc1Cl (stereo not drawn) | 86 | 95% (inactive) | 86% (inactive) | 98.4% (inactive) | 98.3% (inactive) | 4.4% (inactive) | 93.9 | 98.3 | -2.16% (inactive) | -3.61% (inactive) | -4.4% (inactive) | -20.4% (inactive) | -1.99% (inactive) | 101% (inactive) | 91.8% (inactive) | 2.7% (inactive) | 1.54% (inactive)
CCOc1ccc(NC2c3ccccc3C(=O)N2Cc2ccco2)cc1 (stereo not drawn) | 83.5 | 96.5% (inactive) | 83.5% (inactive) | 98.7% (inactive) | 96.2% (inactive) | -2.58% (inactive) | 98.8 | 96.2 | 5% (inactive) | 7.83% (inactive) | 3.67% (inactive) | 6.9% (inactive) | -0.75% (inactive) | 92.6% (inactive) | 85.4% (inactive) | 1.4% (inactive) | 5.57% (inactive)
O=C(NCc1ccc(F)cc1)c1cc2ccccn2n1 | 84 | 98.5% (inactive) | 84% (inactive) | 99% (inactive) | 98.2% (inactive) | 17.5% (inactive) | 80.6 | 98.2 | -2.95% (inactive) | 4.5% (inactive) | 1.54% (inactive) | 3.24% (inactive) | -0.54% (inactive) | 99% (inactive) | 89.8% (inactive) | 0.47% (inactive) | 1.1% (inactive)
COc1ccc(OC)c(NC(=O)CSc2nnc(Cc3cccn3C)n2-c2ccc(F)cc2)c1 | 81 | 90% (inactive) | 81% (inactive) | 62.7% (inactive) | 85.6% (inactive) | 7.76% (inactive) | 77.9 | 85.6 | 3.59% (inactive) | 0% (inactive) | 4.57% (inactive) | 16.1% (inactive) | -5.9% (inactive) | 97.1% (inactive) | 92% (inactive) | -0.57% (inactive) | 2.89% (inactive)
CNC(=O)c1ccccc1NC(=O)c1c(O)c2c([nH]c1=O)CCCC2 | 112 | 79% (inactive) | 112% (inactive) | 98.9% (inactive) | 109% (inactive) | 8.66% (inactive) | 99.9 | 109 | -1.71% (inactive) | 0.48% (inactive) | -17.1% (inactive) | -10.1% (inactive) | -2.56% (inactive) | 88.9% (inactive) | 94.5% (inactive) | 1.7% (inactive) | 3.36% (inactive)
O=C(NC1CCN(Cc2ccccc2)CC1)C1CCN(S(=O)(=O)c2cccc3cccnc23)CC1 | 96.5 | 97.5% (inactive) | 96.5% (inactive) | 86.9% (inactive) | 102% (inactive) | 1.09% (inactive) | 101 | 102 | -0.13% (inactive) | -2.62% (inactive) | 5.75% (inactive) | 1.73% (inactive) | 1.84% (inactive) | 88.3% (inactive) | 96% (inactive) | -0.18% (inactive) | 1.59% (inactive)
CC1=C(C(=O)N2CCCCC2)C(c2cccs2)C2=C(CCCC2=O)N1 (stereo not drawn) | 100 | 174% (inactive) | 100% (inactive) | 96.7% (inactive) | 92.8% (inactive) | 1.19% (inactive) | 91.7 | 92.8 | 0.13% (inactive) | -5.67% (inactive) | -7.14% (inactive) | -3.55% (inactive) | -0.74% (inactive) | 98.1% (inactive) | 87% (inactive) | 1.4% (inactive) | -0.77% (inactive)
COC(=O)c1ccc(-c2nn(C)c(=O)c3ccccc23)cc1 | 93.5 | 99.5% (inactive) | 93.5% (inactive) | 83.8% (inactive) | 94.6% (inactive) | 7.75% (inactive) | 86.9 | 94.6 | -5.33% (inactive) | 4.17% (inactive) | 3.78% (inactive) | 6.35% (inactive) | -2.27% (inactive) | 94.3% (inactive) | 91% (inactive) | 0.79% (inactive) | -1.8% (inactive)
CCCNc1nc(N2CCOCC2)nc(N2CCOCC2)n1 | 97.5 | 110% (inactive) | 97.5% (inactive) | 109% (inactive) | 90.5% (inactive) | -3.39% (inactive) | 93.9 | 90.5 | -0.52% (inactive) | -7.38% (inactive) | -4.61% (inactive) | 2.38% (inactive) | -0.12% (inactive) | 92.8% (inactive) | 102% (inactive) | 1.26% (inactive) | 2.19% (inactive)

— PubChem BioAssay
